Data taken from PubChem BioAssay (EPA / NIEHS).
A structure can be active in one record and inactive in another. Active and inactive are the calls of the source. How the source made its calls: active means hit-call score of the fitted dose curve at least 0.9, where 1 is the maximum; inactive means score below 0.9.

Assays:
[1] = read-out: Human Leukocyte Antigen - DR isotype (HLADR), HLA-DRA (gene 3122); assay: BSK_BE3C_HLADR: BioMAP Diversity Plus: BE3C Assay for Human Leukocyte Antigen - DR isotype (HLADR) Biomarker Activity (AID 2283032); settings: primary human bronchial epithelial cells; actives raise or lower the signal
Method in brief: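 Signal came from an ELISA for HLA-DR in human bronchial epithelial primary cells harvested 24 h after treatment; gain- and loss-of-signal fitting used DMSO controls as reference.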

[2] = read-out: Vascular cell adhesion molecule 1 (VCAM1), VCAM1 (gene 7412); assay: BSK_4H_VCAM1: BioMAP Diversity Plus: 4H Assay for Vascular cell adhesion molecule 1 (VCAM1) Biomarker Activity (AID 2283033); settings: primary human endothelial cells (HUVEC); actives raise or lower the signal
Method in brief: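 Endpoint derived from bidirectional fitting against DMSO controls of VCAM-1 ELISA signal in umbilical vein endothelial cells sampled at 24 h following treatment.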

[3] = read-out: Interferon-gamma inducible Protein 10 (IP10), CXCL10 (gene 3627); assay: BSK_BE3C_IP10: BioMAP Diversity Plus: BE3C Assay for Interferon-gamma inducible Protein 10 (IP10) Biomarker Activity (AID 2283034); settings: primary human bronchial epithelial cells; actives raise or lower the signal
Method in brief: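 Using primary human bronchial epithelial cultures, the assay captures IP-10 by ELISA one day (24 h) after exposure. Parallel SRB staining of total protein flags overt cytotoxicity. Fits run bidirectionally relative to DMSO.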

[4] = read-out: Monokine induced gamma interferon (MIG), CXCL9 (gene 4283); assay: BSK_BE3C_MIG: BioMAP Diversity Plus: BE3C Assay for Monokine induced gamma interferon (MIG) Biomarker Activity (AID 2283035); settings: primary human bronchial epithelial cells; actives raise or lower the signal
Method in brief: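 ELISA read-out of MIG in human lung bronchial epithelial primary cultures, 24 h post-dosing. Bidirectional curve fit vs DMSO baseline.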

[5] = read-out: Transforming growth factor beta 1 (TGFb1), TGFB1 (gene 7040); assay: BSK_BE3C_TGFb1: BioMAP Diversity Plus: BE3C Assay for Transforming growth factor beta 1 (TGFb1) Biomarker Activity (AID 2283036); settings: primary human bronchial epithelial cells; actives raise or lower the signal
Method in brief: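 In this human primary bronchial epithelial system, an ELISA quantified TGF-b1 one day after dosing. Endpoint changes in either direction were fitted relative to DMSO.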

[6] = read-out: Plasminogen activator inhibitor-1 (PAI1), SERPINE1 (gene 5054); assay: BSK_BE3C_PAI1: BioMAP Diversity Plus: BE3C Assay for Plasminogen activator inhibitor-1 (PAI1) Biomarker Activity (AID 2283037); settings: primary human bronchial epithelial cells; actives raise or lower the signal
Method in brief: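 PAI-1 biomarker levels in treated human bronchial epithelial cells are determined by ELISA at 24 h. Both increases and decreases relative to DMSO are fitted.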

[7] = read-out: urokinase plasminogen activator (uPA), PLAU (gene 5328); assay: BSK_BE3C_uPA: BioMAP Diversity Plus: BE3C Assay for urokinase plasminogen activator (uPA) Biomarker Activity (AID 2283038); settings: primary human bronchial epithelial cells; actives raise or lower the signal
Method in brief: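 ELISA for uPA on human primary bronchial epithelial cultures 24 h post-treatment, gain or loss against DMSO. Parallel SRB staining (0.1% after 10% TCA fixation, 560 nm) assessed overt cytotoxicity.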

[8] = read-out: Urokinase-type plasminogen activator receptor (uPAR), PLAUR (gene 5329); assay: BSK_BE3C_uPAR: BioMAP Diversity Plus: BE3C Assay for Urokinase-type plasminogen activator receptor (uPAR) Biomarker Activity (AID 2283039); settings: primary human bronchial epithelial cells; actives raise or lower the signal
Method in brief: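 A uPAR ELISA serves as the readout, taken 24 h after treating primary human bronchial epithelial cells. Responses in either direction are fitted against DMSO, which defines baseline activity.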

[9] = read-out: Interleukin-6 (IL6), IL6 (gene 3569); assay: BSK_CASM3C_IL6: BioMAP Diversity Plus: CASM3C Assay for Interleukin-6 (IL6) Biomarker Activity for (AID 2283040); settings: primary human coronary artery smooth muscle cells; actives raise or lower the signal
[10] = read-out: Tissue plasminogen activator (tPA), PLAT (gene 5327); assay: BSK_BE3C_tPA: BioMAP Diversity Plus: BE3C Assay for Tissue plasminogen activator (tPA) Biomarker Activity (AID 2283041); settings: primary human bronchial epithelial cells; actives raise or lower the signal
Method in brief: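 Bidirectional curve fitting relative to DMSO defined activity, with tPA detected by ELISA in chemically treated human bronchial epithelial primary cells at 24 hours.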

Measured: AC50

O=C(O)CCCOc1ccc(Cl)cc1Cl
not listed: [10]
inactive: all other assays above

CCc1ccc(C(=O)NN(C(=O)c2cc(C)cc(C)c2)C(C)(C)C)cc1
not listed: [10]
inactive: all other assays above

Cc1[nH]c(=O)n(C(C)(C)C)c(=O)c1Cl
not listed: [10]
inactive: all other assays above

ClC1C(Cl)C(Cl)C(Cl)C(Cl)C1Cl (configuration not stated)
inactive: all assays above

O=C(NC(=O)c1c(F)cccc1F)Nc1ccc(OC(F)(F)C(F)OC(F)(F)F)c(Cl)c1 (configuration not stated)
active: [1] 7.82 µM | [5] 0.235 µM
not listed: [10]
inactive: all other assays above

O=[N+]([O-])c1c(Cl)c(Cl)c(Cl)c(Cl)c1Cl
active: [2] 19.3 µM
inactive: all other assays above

O=C1c2ccccc2C(=O)N1SC(Cl)(Cl)Cl
active: [1] 30.6 µM | [3] 35 µM | [4] 35.7 µM | [5] 31.6 µM | [6] 20 µM | [7] 28.7 µM | [8] 34.7 µM | [9] 30.3 µM
inactive: [2]

N#Cc1c(Cl)c(Cl)c(Cl)c(C#N)c1Cl
active: [1] 1.7 µM | [2] 1.16 µM | [3] 2.35 µM | [4] 3.01 µM | [5] 3.94 µM | [6] 2.5 µM | [7] 1.69 µM | [8] 3.98 µM | [9] 3.56 µM | [10] 3.97 µM

CCS(=O)(=O)c1cccnc1S(=O)(=O)NC(=O)Nc1nc(OC)cc(OC)n1
inactive: all assays above

[2H]C1([2H])[n+]2ccccc2-c2cccc[n+]2C1([2H])[2H]
active: [8] 2.68 µM
inactive: all other assays above

CCC(C)(NC(=O)c1cc(Cl)c(C)c(Cl)c1)C(=O)CCl (configuration not stated)
active: [1] 13.6 µM | [2] 10.5 µM | [3] 34 µM | [4] 32.8 µM | [7] 29.7 µM | [8] 31.5 µM
inactive: [5] | [9]

Cc1cc(C)nc(NC(=O)NS(=O)(=O)c2ccccc2C(=O)OC2COC2)n1
inactive: all assays above

C#CCN1C(=O)COc2cc(F)c(N3C(=O)C4=C(CCCC4)C3=O)cc21
active: [1] 3.97 µM
not listed: [10]
inactive: all other assays above

COC(=O)c1ccccc1CS(=O)(=O)NC(=O)Nc1nc(OC)cc(OC)n1
inactive: all assays above

CC(C)OC(=O)Nc1cccc(Cl)c1
not listed: [10]
inactive: all other assays above

Oc1ccc(Cl)cc1Cc1ccccc1
inactive: [9]
active: [1] 34.7 µM [middle of 7 runs] | [2] 31 µM [middle of 6 runs] | [3] 35.3 µM [middle of 7 runs] | [4] 37.3 µM [middle of 7 runs] | [5] 33.9 µM [middle of 7 runs] | [6] 34.4 µM [middle of 7 runs] | [7] 36.3 µM [middle of 7 runs] | [8] 32.1 µM [middle of 7 runs] | [9] 30.5 µM [middle of 4 runs]

CNC(=O)CSP(=S)(OC)OC
inactive: all assays above

Clc1ccccc1-c1nnc(-c2ccccc2Cl)nn1
active: [5] 32.5 µM
inactive: all other assays above

COC(=O)c1ccccc1S(=O)(=O)NC(=O)Nc1nc(C)nc(OC)n1
active: [8] 0.173 µM
inactive: all other assays above

CC(C)N(C(=O)COc1nnc(C(F)(F)F)s1)c1ccc(F)cc1
inactive: all assays above

CC[C@H](C)[C@H]1O[C@]2(C=C[C@@H]1C)C[C@@H]1C[C@@H](C/C=C(\C)[C@@H](O[C@H]3C[C@H](OC)[C@@H](O[C@H]4C[C@H](OC)[C@@H](O)[C@H](C)O4)[C@H](C)O3)[C@@H](C)/C=C/C=C3\CO[C@@H]4[C@H](O)C(C)=C[C@@H](C(=O)O1)[C@]34O)O2 (tested in a mixture with another compound)
active: [1] 5.87 µM | [2] 11.6 µM | [3] 5.96 µM | [5] 20 µM | [6] 5.51 µM | [7] 5.41 µM | [8] 6.13 µM | [9] 13.9 µM

N#CN
active: [5] 0.638 µM
inactive: all other assays above

CCCN(CCC)c1c([N+](=O)[O-])cc(C(F)(F)F)cc1[N+](=O)[O-]
active: [2] 28.2 µM | [3] 25.1 µM
not listed: [10]
inactive: all other assays above

COP(=S)(OC)Oc1ccc(SC)c(C)c1
active: [8] 0.148 µM
inactive: all other assays above

CCN(CC)C(=O)SCc1ccc(Cl)cc1
not listed: [10]
inactive: all other assays above

CC(C)(C)C(O)/C(=C\c1ccc(Cl)cc1Cl)n1cncn1 (configuration not stated)
inactive: [5] | [9]
active: [1] 27.5 µM | [2] 27.7 µM | [3] 31.1 µM | [4] 35.1 µM | [6] 27.6 µM | [7] 30.3 µM | [8] 20 µM | [10] 8.37 µM
